Only some compounds are listed: those with a hit (about 3.5% of all), similar ones and a draw of the others.
mHTT-CaM PPI inh: disrupts binding of mutant huntingtin to calmodulin; P42858; AlphaScreen His-mHTT/GST-CaM binding, luminescence; inhibition, % at 15 µM; 3.6% of 190,000 active; AID 1671202
Target sequence (P42858 whole entry, looked up, change not shown): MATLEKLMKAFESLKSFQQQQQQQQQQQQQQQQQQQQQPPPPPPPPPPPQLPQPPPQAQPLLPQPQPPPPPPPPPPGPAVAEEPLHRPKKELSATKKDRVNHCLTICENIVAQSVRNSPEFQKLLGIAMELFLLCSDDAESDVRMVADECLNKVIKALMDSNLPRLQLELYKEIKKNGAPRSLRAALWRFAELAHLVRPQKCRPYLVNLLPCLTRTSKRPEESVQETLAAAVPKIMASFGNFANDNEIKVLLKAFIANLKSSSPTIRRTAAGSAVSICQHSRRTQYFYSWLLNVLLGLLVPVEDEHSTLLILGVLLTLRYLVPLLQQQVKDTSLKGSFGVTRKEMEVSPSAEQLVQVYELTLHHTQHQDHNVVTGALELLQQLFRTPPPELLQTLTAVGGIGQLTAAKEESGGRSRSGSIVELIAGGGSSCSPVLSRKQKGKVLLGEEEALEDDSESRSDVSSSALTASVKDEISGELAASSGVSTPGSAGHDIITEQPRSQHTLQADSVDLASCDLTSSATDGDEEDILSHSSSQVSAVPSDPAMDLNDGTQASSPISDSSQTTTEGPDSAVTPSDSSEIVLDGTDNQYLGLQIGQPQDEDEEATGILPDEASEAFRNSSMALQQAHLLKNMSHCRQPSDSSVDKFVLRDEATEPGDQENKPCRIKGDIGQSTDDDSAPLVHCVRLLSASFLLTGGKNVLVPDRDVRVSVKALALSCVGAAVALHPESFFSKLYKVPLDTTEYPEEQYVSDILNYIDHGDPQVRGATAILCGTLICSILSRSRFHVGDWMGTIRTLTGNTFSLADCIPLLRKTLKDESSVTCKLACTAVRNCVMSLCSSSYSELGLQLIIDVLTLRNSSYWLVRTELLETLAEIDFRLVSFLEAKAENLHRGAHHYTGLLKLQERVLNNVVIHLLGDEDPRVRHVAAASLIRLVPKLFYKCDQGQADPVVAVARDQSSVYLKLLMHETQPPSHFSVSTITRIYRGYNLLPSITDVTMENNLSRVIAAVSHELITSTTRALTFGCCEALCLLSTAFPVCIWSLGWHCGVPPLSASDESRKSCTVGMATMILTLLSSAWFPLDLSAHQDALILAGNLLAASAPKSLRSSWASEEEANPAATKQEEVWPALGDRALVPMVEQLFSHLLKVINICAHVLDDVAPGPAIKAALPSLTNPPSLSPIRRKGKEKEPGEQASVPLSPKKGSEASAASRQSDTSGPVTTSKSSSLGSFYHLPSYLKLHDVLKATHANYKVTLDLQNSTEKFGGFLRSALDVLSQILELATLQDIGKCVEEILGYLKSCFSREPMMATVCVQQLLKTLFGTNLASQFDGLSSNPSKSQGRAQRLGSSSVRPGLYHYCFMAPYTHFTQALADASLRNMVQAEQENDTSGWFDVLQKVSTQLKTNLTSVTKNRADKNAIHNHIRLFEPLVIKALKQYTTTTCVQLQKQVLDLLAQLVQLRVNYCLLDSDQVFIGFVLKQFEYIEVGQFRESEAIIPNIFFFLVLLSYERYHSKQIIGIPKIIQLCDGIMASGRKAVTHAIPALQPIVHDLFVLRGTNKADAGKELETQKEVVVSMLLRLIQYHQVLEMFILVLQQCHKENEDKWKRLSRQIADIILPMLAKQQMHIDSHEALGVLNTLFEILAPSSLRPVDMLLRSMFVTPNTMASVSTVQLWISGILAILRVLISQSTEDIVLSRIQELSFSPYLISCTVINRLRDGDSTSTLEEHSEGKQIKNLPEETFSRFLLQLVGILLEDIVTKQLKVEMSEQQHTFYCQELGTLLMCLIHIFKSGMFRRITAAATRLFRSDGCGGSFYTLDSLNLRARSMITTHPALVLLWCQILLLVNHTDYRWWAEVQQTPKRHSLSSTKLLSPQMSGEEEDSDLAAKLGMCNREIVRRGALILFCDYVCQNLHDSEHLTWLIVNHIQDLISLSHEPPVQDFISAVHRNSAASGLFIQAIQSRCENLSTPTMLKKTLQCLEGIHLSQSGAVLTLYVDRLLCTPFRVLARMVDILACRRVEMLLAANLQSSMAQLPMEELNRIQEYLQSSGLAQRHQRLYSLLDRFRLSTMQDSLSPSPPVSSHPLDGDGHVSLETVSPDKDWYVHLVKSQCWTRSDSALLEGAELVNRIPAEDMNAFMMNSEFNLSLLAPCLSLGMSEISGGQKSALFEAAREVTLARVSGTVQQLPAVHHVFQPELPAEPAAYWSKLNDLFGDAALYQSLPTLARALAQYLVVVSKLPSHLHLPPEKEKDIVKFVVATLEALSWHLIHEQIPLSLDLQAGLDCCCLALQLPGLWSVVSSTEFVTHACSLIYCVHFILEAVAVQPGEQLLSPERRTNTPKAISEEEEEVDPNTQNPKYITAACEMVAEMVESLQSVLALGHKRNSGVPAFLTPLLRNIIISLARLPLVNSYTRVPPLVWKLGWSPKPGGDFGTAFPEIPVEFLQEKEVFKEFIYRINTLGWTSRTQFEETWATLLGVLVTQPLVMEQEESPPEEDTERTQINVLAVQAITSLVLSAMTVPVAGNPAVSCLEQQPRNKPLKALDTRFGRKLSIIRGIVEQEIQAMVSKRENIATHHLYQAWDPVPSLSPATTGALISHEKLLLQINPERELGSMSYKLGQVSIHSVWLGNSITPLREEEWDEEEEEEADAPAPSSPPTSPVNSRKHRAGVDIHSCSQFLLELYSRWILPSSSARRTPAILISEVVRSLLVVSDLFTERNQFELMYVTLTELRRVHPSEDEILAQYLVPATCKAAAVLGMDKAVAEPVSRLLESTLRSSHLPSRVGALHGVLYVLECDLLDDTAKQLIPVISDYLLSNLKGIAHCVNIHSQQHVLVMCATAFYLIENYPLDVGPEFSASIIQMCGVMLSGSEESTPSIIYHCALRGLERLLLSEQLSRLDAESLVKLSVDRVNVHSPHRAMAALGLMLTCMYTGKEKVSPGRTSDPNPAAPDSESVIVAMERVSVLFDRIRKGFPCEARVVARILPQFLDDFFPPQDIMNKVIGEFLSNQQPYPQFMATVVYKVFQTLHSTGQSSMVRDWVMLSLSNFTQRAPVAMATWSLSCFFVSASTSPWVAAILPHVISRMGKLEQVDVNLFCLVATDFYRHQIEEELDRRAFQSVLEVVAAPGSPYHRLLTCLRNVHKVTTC
Pf apPOL inh: Pf-apPOL DNA polymerase inhibition; Recombinant Pf-apPOL, molecular beacon fluorescence, 1.5 h; inhibition, % at 10 µM; 0.25% of 210,000 active; AID 1794808
Large screens that a line does not name were inactive; ! = repeats disagree. Rule as the data show it: active = inhibition above about 50%; inactive = the rest.

Cc1cc2c(c(C)c1Cl)C(c1ccc3c(c1)OCO3)CC(O)(c1ccccc1)O2 (centres undefined)	mHTT-CaM PPI inh 85.7
O=[N+]([O-])c1cc2c(cc1C=Nc1ccc(O)cc1)OCO2	none (no result: Pf apPOL inh)
Cc1ccnc(N2CCC(C(=O)NC3CCCC3)CC2)n1	none
O=C(NC1CCCC1)c1ccccc1C(=O)NC1CCCC1	none
O=C(O)CCCCCN1C(=O)C(=Cc2ccc3c(c2)OCO3)SC1=S	mHTT-CaM PPI inh 52
Cc1cc2c(cc1C)NC(CC(=O)Nc1ccc(N3CCOCC3)cc1)C(=O)N2 (centres undefined)	mHTT-CaM PPI inh 57!
Fc1cc(F)cc(CN2CCc3nc(Nc4ccc5c(c4)OCO5)ncc3C2)c1	mHTT-CaM PPI inh 73
Cc1cccc(CNC(=O)c2nn(C)c3c2CN(C(=O)c2ccco2)CC3)c1	mHTT-CaM PPI inh 72
Cc1nc2ccc(NC(=O)N3CCCC3)cc2nc1C	none
CCCCc1ccc(NC(=O)N2CCc3nc[nH]c3C2)cc1	none
COc1ccc(NC(=O)C2CCN(c3cc(=O)n(C)c(=O)n3C)CC2)c(OC)c1	none
COc1cccc2sc(N3CCc4ccccc4C3)nc12	mHTT-CaM PPI inh 93
Cc1ccc(OCc2nc3ccccc3n2C(C)C)cc1	none
COc1ccccc1N(CC(=O)Nc1ccc(Br)c(C)c1)S(C)(=O)=O	mHTT-CaM PPI inh 69.2
N=C1NC(=O)/C(=C/c2ccc(Cl)cc2Cl)S1	Pf apPOL inh 56
CCOc1ccc(N2CC(c3nnc(NC(=O)Cc4ccccc4C)o3)CC2=O)cc1 (centres undefined)	none
Cc1ccc(S(=O)(=O)c2ccc(Cl)cc2)cc1S(=O)(=O)Nc1ccc(C(=O)O)cc1	none
O=C1CCCC(=O)N1c1ccc(N2CCCC(CO)C2)c([N+](=O)[O-])c1 (centres undefined)	none
C=CCOc1ccccc1CN1CCN(c2ccccc2OCC)CC1	none
O=C(NCCCn1ccnc1)c1cc(-c2ccc(Br)cc2)nc2ccccc12	none
C[C@H](c1ccccc1)N1C[C@H](COCc2ccccc2)Oc2cc(N3CC[C@H](N(C)C)C3)ccc2S1(=O)=O	none
Cc1ccc(-c2nc(C=Nc3ccccn3)c(O)o2)cc1	none
Cc1ccc(NS(=O)(=O)c2cn(C)c3ncccc23)cc1	mHTT-CaM PPI inh 67, Pf apPOL inh 80
N#CC1(C(=O)Nc2ccc(F)c(F)c2)CC1	none
Cc1ccc(OCC(O)CNC(C)(C)C)cc1C (centres undefined)	none
Cc1ccc(C(=O)N2CCC(n3c(-c4ccco4)nc4cccnc43)C2)cc1 (centres undefined)	none
Cc1ccc(Oc2ccc3c(c2)C(=O)N(c2ccc(O)cc2)C3=O)cc1	none
O=S1(=O)N[C@H](Cc2ccccc2)COc2cccc(N3CCN(Cc4ccccc4F)CC3)c21	mHTT-CaM PPI inh 62.3
Cc1ccc(NC(=O)N2CCOc3ccccc32)cc1F	none
Cc1ccc(NC(=O)CN(c2cccc(Br)c2)S(C)(=O)=O)cc1	none
CCc1ccc(C2=C/C(=C/c3cc(OC)ccc3OC)C(=O)O2)cc1	none
O=C(c1cc(F)c(F)cc1Cl)N1CCN(c2ccc([N+](=O)[O-])c(N3CCCCC3)c2)CC1	none
COc1cc(OC)c2c(-c3ccccc3)cc(=O)oc2c1C(CC(=O)N1CCOCC1)c1ccc(N(C)C)cc1 (centres undefined)	mHTT-CaM PPI inh 66
COc1ccc(N2C(c3ccsc3)=Cc3cc4c(cc3C2c2c[nH]c3ccccc23)OCO4)cc1 (centres undefined)	mHTT-CaM PPI inh 70
COCCNC(=O)c1ccc(C(C)C)cc1	Pf apPOL inh 67.4
CCc1ccc(CNC(=O)C2CCN(c3cc(=O)n(C)c(=O)n3CC)CC2)cc1	none
O=C(c1cccc(F)c1)N1CCCC2(CC(c3ccncc3)=CO2)C1 (centres undefined)	none
Cc1ccnc(NC(c2cccs2)c2ccc3cccnc3c2O)c1 (centres undefined)	mHTT-CaM PPI inh 100.0
CCOc1ccc(-c2nnc(Nc3ccc(OC)c(C(=O)NC)c3)c3ccccc23)cc1	mHTT-CaM PPI inh 69
Cc1cn(CC(=O)N(C)C)c(=NC(=O)c2ccccc2F)s1	none
Cc1nc(C(=O)Nc2ccccc2)c(C)o1	none
O=C(c1ccc(F)cc1)N1CCC(n2c(-c3ccco3)nc3cccnc32)C1 (centres undefined)	none
O=C(Nc1ccc(Br)cc1)c1ccc(F)c(S(=O)(=O)NC2CCCC2)c1	none
O=C(c1ccc2c(c1)OCO2)N1CCCN(C2CCN(CC3CC3)C2=O)CC1 (centres undefined)	none
Cc1cccc(N(CC(=O)Nc2ccccc2Cl)S(=O)(=O)c2ccccc2)c1C	none
Cc1ccc2c(NC(=O)CN3CCN(c4cccc(Cl)c4)C3=O)cccc2n1	none
COc1ccc(C(=O)/C=C(\C)NCc2ccc(F)cc2)cc1	none
CCn1ccc2sc(C)c(C(=O)N3CCCCC3)c2c1=O	none
Cc1ccccc1C1=N/C(=C\c2cccn2C)C(=O)O1	none
Cc1oc(C)c2c(=O)cc(-c3ccc4c(c3)OCO4)cc(O)c12	mHTT-CaM PPI inh 53
CCOc1cc(/C=C2\C(=O)ON=C2C)cc(Br)c1OCc1ccc(F)cc1	mHTT-CaM PPI inh 75.0
CN(C)CCNC(=O)C1CCN(c2nc3cccnc3s2)CC1	none
COc1ccccc1C=C1Oc2cc(OC(=O)C3CC3)ccc2C1=O	none
Cc1ccc(CC(=O)NC2CCN(c3ccccc3)C2=O)cc1 (centres undefined)	none
CCOc1ccccc1N1CCN(c2nccn3cncc23)CC1	mHTT-CaM PPI inh 54
COc1cc(-c2cc3ccccn3c2)cc(OC)c1OC	mHTT-CaM PPI inh 61
Cc1ccc(-n2nc(C)c3c2OC(N)=C(C#N)C3c2c(F)cccc2Cl)cc1 (centres undefined)	none
COc1ccc(NC(=O)N2CCCC2c2nc(-c3ccc(F)cc3F)no2)cc1 (centres undefined)	none
N#CC1=C(N)C(C#N)(C#N)C(c2cccc([N+](=O)[O-])c2)C2CCCC=C12 (centres undefined)	mHTT-CaM PPI inh 53
Cc1ccc(C2C(C#N)=C(N)Oc3cc(O)ccc32)cc1 (centres undefined)	none
Cc1onc(-c2ccccc2)c1C(=O)Nc1ccc(OCc2ccccc2)cc1	none
O=C(Nc1ccc(N2CCOCC2)cc1)c1ccc2snnc2c1	none
CN(C)c1nc2cc(C(=O)N3CCCCC3)sc2n1-c1ccccc1	none
CCOc1ccc(C=C2Oc3cc(OCC(=O)OC(C)C)ccc3C2=O)cc1	none
NC1=Nc2ccccc2CCC1	none
CC(=O)N1CCN(c2nc3c(s2)CC(C(=O)Nc2ccc(C)cc2C)CC3)CC1 (centres undefined)	none
CCC(Sc1nc2n[nH]c(C)c2c(=N)n1-c1ccc(Cl)c(C)c1)C(=O)NCCOC (centres undefined)	mHTT-CaM PPI inh 52.0
CC1Oc2ccccc2C=C1C=CC(=O)c1cccc(O)c1 (centres undefined)	mHTT-CaM PPI inh 61
Cc1nc2sccn2c1-c1csc(Nc2cccc(O)c2)n1	mHTT-CaM PPI inh 73.0
CC(=O)C1=C(C)NC(SCC(=O)c2ccc(Cl)c(Cl)c2)=C(C#N)C1c1ccco1 (centres undefined)	mHTT-CaM PPI inh 54
CCCn1ccc2oc(C)c(C(=O)N3CCN(c4ccccc4F)CC3)c2c1=O	none
COC(=O)c1ccc(Oc2coc3c4c(ccc3c2=O)OCN(Cc2ccccn2)C4)cc1	mHTT-CaM PPI inh 100

Assay outcomes deposited in PubChem BioAssay by University of Kansas High Throughput Screening Laboratory.
